Screens from PubChem.
This is a sample that favours compounds with a hit; in the whole collection about 4.1% have one here.
hgDAF-12 ag = H. glycines DAF-12 receptor agonists, primary screen, cell-based, luminescence, HEK293, GAL4 fusion, UAS-luciferase. AID 687014, 2013. activation, % at 6.8 µM. Nuclear hormone receptor DAF-12 (Heterodera glycines), GAL4 fusion. HEK293 GAL4-hgDAF12 UAS-luciferase reporter, agonist luminescence; normalized to butyrate control. 370,000 tested, 1.8% active;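 active = activation above a cutoff set at the mean of all screened compounds plus 3 SD, cut at about 10% in these data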;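 also: 0% = DMSO wells and 100% = sodium butyrate wells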
DAX1 inh-1 = DAX1 (NR0B1) inhibitors on StAR promoter, primary screen, cell-based, luminescence, SF-1 (NR5A1), full-length DAX-1; AID 652010, 2013; 370,000 tested, 1.1% active; inhibition, % at 6.8 µM; HEK293T StAR-luciferase reporter, SF-1/DAX-1 repression relief;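 active = inhibition above the mean over all tested compounds plus 3 SD, cut at about 3.6% in these data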;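 also: 0% = DAX-1 cells with DMSO and 100% = cells lacking DAX-1 with DMSO; higher inhibition means more luminescence from relief of DAX-1 repression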
ssDAF12 agonist = S. stercoralis DAF-12 nuclear receptor activators, primary screen, cell-based, luminescence, HEK293, GRIP1 co-expression, lit1-tk-luc; Nuclear hormone receptor DAF-12 (Strongyloides stercoralis); HEK293 ssDAF-12/GRIP1 lit1-tk-luc reporter; % of 3 µM dafachronic acid response; activation, % at 6.8 µM; 370,000 tested, 1% active; AID 652126, 2013;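 active = activation above the mean over all tested compounds plus 3 SD, cut at about 0.9% in these data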;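 also: 0% = DMSO-only wells and 100% = 3 µM delta7-dafachronic acid wells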
DAX1 inh-2 = DAX1 (NR0B1) inhibitors, primary screen, cell-based, HEK293, Gal4-DAX1, luciferase luminescence; 340,000 tested, 0.99% active; Nuclear receptor subfamily 0 group B member 1 (Homo sapiens), P51843; HEK293 Gal4-DAX1 luciferase reporter; inhibition, % at 6.75 µM;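 active = inhibition above the mean over all tested compounds plus 3 SD, cut at about 4.2% in these data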;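 also: 0% = DAX1-transfected cells with DMSO and 100% = empty-vector control cells with DMSO; inhibition shows as a rise in luminescence from relieved DAX1 repression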
hcDAF12 agonist = H. contortus DAF-12 nuclear receptor activators, primary screen, cell-based, luminescence, HEK293, lit1-tk-luc reporter. HEK293 hcDAF-12 lit1-tk-luc reporter; 0% DMSO, 100% Δ7-dafachronic acid. activation, % at 6.8 µM. 370,000 tested, 1.4% active;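 active = activation above the mean of all tested compounds plus 3 SD, cut at about 5.5% in these data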;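 also: 100% = response to 3 µM Δ7-dafachronic acid high control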
LXRb hcDAF ctr = LXR agonists, Gal4 luciferase reporter, confirmation, counter-screen for hcDAF-12 agonist project, cell-based, luminescence, HEK293, H. contortus campaign; activation, % at 6.8 µM; 3,400 tested, under 10 active; HEK293 Gal4-LXR tk-luc reporter, 24 h; normalized: DMSO 0%, positive control 100%; shares compounds with hcDAF12 agonist;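 active = mean percent activation of the reporter above a cutoff set as the average over tested compounds plus their standard deviation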
Target sequence (P55055 whole entry, looked up, the tested form may be a part): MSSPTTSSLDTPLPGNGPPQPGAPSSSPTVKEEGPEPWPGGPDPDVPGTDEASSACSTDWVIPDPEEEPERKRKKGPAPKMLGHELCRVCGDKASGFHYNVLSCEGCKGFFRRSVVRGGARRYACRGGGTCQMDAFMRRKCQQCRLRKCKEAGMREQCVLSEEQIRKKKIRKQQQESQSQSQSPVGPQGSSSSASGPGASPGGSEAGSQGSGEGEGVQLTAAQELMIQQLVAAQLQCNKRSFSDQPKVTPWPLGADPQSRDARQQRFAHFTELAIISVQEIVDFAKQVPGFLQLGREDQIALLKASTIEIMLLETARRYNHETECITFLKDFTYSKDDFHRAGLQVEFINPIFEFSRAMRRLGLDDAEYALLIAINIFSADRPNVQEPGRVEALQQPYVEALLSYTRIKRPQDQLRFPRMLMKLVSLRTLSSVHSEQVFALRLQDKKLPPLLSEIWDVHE
hcDAF12 ag = H. contortus DAF-12 receptor agonists, confirmation, cell-based, luminescence, HEK293, lit1-tk-luc, triplicate; shares compounds with hcDAF12 agonist; HEK293 hcDAF-12 lit1-tk-luc reporter; % of Δ7-dafachronic acid response; activation, % at 6.8 µM; 3,400 tested, 61% active;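 active = mean activation across triplicate tests above the threshold derived from the earlier primary screen, cut at about 5.5% in these data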;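 also: 0% = DMSO only wells and 100% = 3 µM Δ7-dafachronic acid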
Starred values were filed as active, the others as inactive.

`Cc1ccc(S(=O)(=O)NC(=O)NCCCN2CCOCC2)cc1` gave hgDAF-12 ag 0, DAX1 inh-1 0, ssDAF12 agonist 0, DAX1 inh-2 3, hcDAF12 agonist 7.6*, LXRb hcDAF ctr 0 and hcDAF12 ag 1.
For Cc1ccsc1/C=N/NC(=O)c1ccc2c(c1)OCCO2 the results were hgDAF-12 ag 13*, DAX1 inh-1 2, ssDAF12 agonist 1, DAX1 inh-2 -1, hcDAF12 agonist 8.1*, LXRb hcDAF ctr 2 and hcDAF12 ag 12*.
O=C(/C=C/[C@H]1O[C@@H](n2ccc(=O)[nH]c2=O)[C@H](O)[C@@H]1O)NC(c1ccccc1)c1ccccc1 was read as hgDAF-12 ag 2, DAX1 inh-1 0, ssDAF12 agonist -1 and hcDAF12 agonist 2.
`O=C(Nc1ccccn1)c1cc2ccccc2o1` gave hgDAF-12 ag 3, DAX1 inh-1 3, ssDAF12 agonist 0, DAX1 inh-2 -4, hcDAF12 agonist 10*, LXRb hcDAF ctr 1 and hcDAF12 ag 13*.
For COc1ccc2c(c1OC)C(=O)N1C(C(=O)O)Cc3c([nH]c4ccccc34)C21 (stereo unspecified) the results were hgDAF-12 ag 3, DAX1 inh-1 1, ssDAF12 agonist 1, DAX1 inh-2 2, hcDAF12 agonist 8.8*, LXRb hcDAF ctr 0 and hcDAF12 ag 3.
For CC(=O)OCC(COC(C)=O)(CN1C(=O)c2ccccc2C1=O)CN1C(=O)c2ccccc2C1=O the results were hgDAF-12 ag 1, DAX1 inh-1 0, ssDAF12 agonist -1 and hcDAF12 agonist 1.
`Cc1ccc(/C=C2\OC(=O)c3ccccc32)cc1` gave hgDAF-12 ag 10, DAX1 inh-1 1, ssDAF12 agonist 0, DAX1 inh-2 2, hcDAF12 agonist 8.4*, LXRb hcDAF ctr 1 and hcDAF12 ag 8.5*.
Screening CC(=O)c1cccc(N=C2C(=O)Nc3ccccc32)c1 returned hgDAF-12 ag 2, DAX1 inh-1 1, ssDAF12 agonist 0, DAX1 inh-2 0, hcDAF12 agonist 6.6*, LXRb hcDAF ctr 0 and hcDAF12 ag 2.
Screening CCCC1(C(=O)OC)NC(c2ccc(OC)cc2OC)C2C(=O)N(c3cccc(C(C)=O)c3)C(=O)C21 (stereo unspecified) returned hgDAF-12 ag -1, DAX1 inh-1 0, ssDAF12 agonist -1, DAX1 inh-2 3 and hcDAF12 agonist 0.
Cn1c(-c2ccc3ccccc3n2)[n+](C)c2ccccc21 was read as hgDAF-12 ag 3, DAX1 inh-1 0, ssDAF12 agonist -1, DAX1 inh-2 -1, hcDAF12 agonist 10*, LXRb hcDAF ctr 0 and hcDAF12 ag 2.
`O=C(N=C1N=C2C=CC=CN2Cc2ccccc21)c1ccc(S(=O)(=O)N2CCCC2)cc1` gave hgDAF-12 ag 8, DAX1 inh-1 1, ssDAF12 agonist -2, DAX1 inh-2 2 and hcDAF12 agonist 3.
Cc1ccc(N(C)S(=O)(=O)c2cccc(C(=O)Nc3nc4ccccc4[nH]3)c2)cc1 was read as hgDAF-12 ag -3, DAX1 inh-1 -1, ssDAF12 agonist -2, DAX1 inh-2 0 and hcDAF12 agonist -3.
For C(=N\n1c2ccccc2c2ccccc21)/c1ccccc1 the results were hgDAF-12 ag 0, DAX1 inh-1 0, ssDAF12 agonist 0, DAX1 inh-2 0, hcDAF12 agonist 10*, LXRb hcDAF ctr 0 and hcDAF12 ag 5.9*.
Screening COc1ccc(NC(C)=O)c(C)c1 returned hgDAF-12 ag 0, DAX1 inh-1 0, ssDAF12 agonist -2, DAX1 inh-2 2 and hcDAF12 agonist -2.
Screening c1ccc(-c2cnnc(-c3ccccn3)n2)cc1 returned hgDAF-12 ag 5, DAX1 inh-1 2, ssDAF12 agonist -1, DAX1 inh-2 2, hcDAF12 agonist 7.1*, LXRb hcDAF ctr 0 and hcDAF12 ag 2.
CC(c1cc(F)ccc1O)c1c[nH]c2ccccc12 (stereo unspecified) was read as hgDAF-12 ag 2, DAX1 inh-1 0, ssDAF12 agonist 0, hcDAF12 agonist 6.7*, LXRb hcDAF ctr 0 and hcDAF12 ag 6.
`O=C(NCCc1c[nH]c2ccccc12)[C@H](Cc1c[nH]c2ccccc12)NC1(C(=O)NC2CCCCC2)CCCCCCC1` gave hgDAF-12 ag -1, ssDAF12 agonist 0 and hcDAF12 agonist 1.
CC(C)c1cc(O)c(-c2ccccc2)c(=O)n1-c1ccc(Cl)cc1 was read as hgDAF-12 ag -1, DAX1 inh-1 0, ssDAF12 agonist -2, DAX1 inh-2 1 and hcDAF12 agonist -2.
CCOC(=O)/C(C#N)=C/c1c[nH]c2ccccc12 was read as hgDAF-12 ag 7, DAX1 inh-1 0, ssDAF12 agonist 0, DAX1 inh-2 1, hcDAF12 agonist 9.0*, LXRb hcDAF ctr 0 and hcDAF12 ag 5.
c1ccc(COc2ccc(OCCCN3CCCC3)cc2)cc1 was read as hgDAF-12 ag 8, DAX1 inh-1 4.4*, ssDAF12 agonist 0, DAX1 inh-2 0, hcDAF12 agonist 7.3*, LXRb hcDAF ctr 1 and hcDAF12 ag 9.4*.
Screening CCOC(=O)c1c(C)oc2c1c(C(c1ccccc1)N1CCOCC1)c(O)c1ccccc12 (stereo unspecified) returned hgDAF-12 ag 13*, DAX1 inh-1 4.0*, ssDAF12 agonist 1.0*, DAX1 inh-2 4.2*, hcDAF12 agonist 11*, LXRb hcDAF ctr 1 and hcDAF12 ag 7.3*.
Screening O=C(NC1CCCC1)C1CSCCS(=O)(=O)N1Cc1ccc(F)cc1 (stereo unspecified) returned hgDAF-12 ag 1, DAX1 inh-1 0, ssDAF12 agonist -1 and hcDAF12 agonist 0.
COC(=O)c1cn(CCOc2ccccc2)c2ccccc12 was read as hgDAF-12 ag 6, DAX1 inh-1 1, ssDAF12 agonist 1.3*, DAX1 inh-2 1, hcDAF12 agonist 6.7*, LXRb hcDAF ctr 0 and hcDAF12 ag 3.
